Experimental data taken from PMC5540273 (PLoS ONE, 2017).

system: SIK; settings: concentration: 1 μM, replicates: in singlicate; n = 1
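Note: KINOMEscan kinase panel screen.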

Structure (SMILES)	%Inh [%]
Cc1cccc(-c2nc(-c3ccc(S(C)(=O)=O)cc3)sc2-c2ccncc2)c1	12
CN1c2ccc(CNc3ccc(F)cc3)cc2-c2c(cnn2C)S1(=O)=O	0
O=C1Cc2cc(Nc3nc(NCc4cccc(S(=O)(=O)C(F)(F)F)c4)ncc3C(F)(F)F)ccc2N1	6
COc1cc2c(cc1OC[C@@H](O)CO)ncc1c3ccc(C#N)cc3[nH]c21	21
COc1ccc(S(=O)(=O)NC2CCN(c3cc(C)nc(Nc4cccc(C#N)c4)n3)CC2)cc1.O=C(O)C(F)(F)F [GSK1653539]	0
[2H]C([2H])(c1cccc(C(F)(F)F)c1C)n1ccn2c(=O)nc(N3CCOCC3)cc12 [GSK2336394]	0
Cc1cccc(-c2nc(Nc3ccc4ncsc4c3)c3ccccc3n2)n1 [GW867588]	10
COc1cc2ncn(-c3cc(OCc4sccc4Cl)c(C(N)=O)s3)c2cc1OC [GSK448459]	8
CCc1ccnc(/C=C/c2n[nH]c3cc(Sc4ccccc4C(=O)NC)ccc23)c1	0
C[C@@H](Oc1cc(-n2cnc3ccc(NC(=O)NC(C)(C)C)cc32)sc1C(N)=O)c1ccccc1Cl [GSK346294]	0
COc1cc2c(cc1OCCN1CCN(C)CC1)ncc1c3ccc(C#N)cc3[nH]c21	17
COCCNC(=O)c1ccc(-c2cc(C(=O)NC3CC3)cc(F)c2C)cc1 [GW868318]	6
COc1cc(Nc2nccc(N3CCC(NC(=O)c4cccc(NC(C)=O)c4)C3)n2)cc(OC)c1OC (stereo not shown) [GSK1379754]	10
CN1c2ccc(NCc3ccc(F)cc3)cc2-c2c(cnn2C)S1(=O)=O	0
Cc1nnc(-c2ccc3ncc(-c4ccc(S(C)=O)cc4)n3c2)o1 (stereo not shown)	9
O=C(NCCCN1CCOCC1)c1cccc(Nc2nccc(Nc3ccc(Oc4ccccc4)cc3)n2)c1 [GW663929]	68
Cc1cccc(Cn2ccn3c(=O)cc(N4CCOCC4)nc23)c1 [GSK2297542]	3
Nc1nc(-c2ccc3c(N)n[nH]c3c2)cc(N2CCCC2)n1 [GSK2227430]	0

Structure (SMILES)	%Inh [%]
Fc1ccc(-c2ncn(CCCN3CCOCC3)c2-c2cccnc2)cc1 [SB-211743]	0
O=C(NOCC1CC1)c1ccc(F)c(F)c1Nc1ccc(I)cc1Cl	1
NS(=O)(=O)c1cccc(-c2ccc3ncc(N4CCOCC4)nc3c2)c1 [GSK1535721]	0
Cn1ccc2ncnc(Oc3ccc(NC(=O)Nc4ccncc4)c(Cl)c3)c21	0
NS(=O)(=O)c1cccc(-c2ccc3nccc(-c4cccc(S(N)(=O)=O)c4)c3c2)c1 [GW867253]	0
CCc1nc(-c2cccc(C)c2)c(-c2ccnc(NCc3ccccc3)c2)s1	5
O=C(Nc1cccc(-c2nn3ncccc3c2-c2ccnc(Nc3cccc(C(F)(F)F)c3)n2)c1)c1c(F)cccc1F [GSK299495]	0
O=c1cc(N2CCOCC2)nc2n(Cc3cccc(F)c3)ccn12 [GSK2297430]	4
O=C1NC(=O)C(N2CCc3ccccc32)=C1c1cccc(Cl)c1 [SB-408010]	12
Cl.Oc1cccc(Nc2ccnc3cc(-c4ccncc4)ccc23)c1 [GW494601]	72
COc1ccc(COc2cc(-n3cnc4ccccc43)sc2C(N)=O)cc1 [GSK1024304]	0
COc1ccc(Nc2ncc(C#N)c(Nc3ccccc3C(N)=O)n2)cc1N1CCN(C)CC1.Cl [GSK1558669]	98.7
Cc1cn2c(=O)cc(N3CCOCC3)nc2n1Cc1cccc(Cl)c1Cl [GSK2334006]	4
N#Cc1c(N2CCOCC2)sc(-c2ccn[nH]2)c1-c1ccc(Cl)cc1	13
N#Cc1ccc(-c2cc(-c3c[nH]nc3-c3ccccn3)ccn2)cc1 [GW693028]	0
Cc1nnc(-c2ccc3occ(-c4ccc(C(C)O)cc4)c3c2)o1 (stereo not shown)	10
Cc1c(Cn2c(C)nn3c(=O)cc(N4CCOC(C)C4)nc23)cccc1C(F)(F)F (stereo not shown) [GSK2344444]	0

system: SLK; settings: concentration: 1 μM, replicates: in singlicate; n = 1

Structure (SMILES)	%Inh [%]
Cc1cccc(-c2nc(-c3ccc(S(C)(=O)=O)cc3)sc2-c2ccncc2)c1	26
CN1c2ccc(CNc3ccc(F)cc3)cc2-c2c(cnn2C)S1(=O)=O	0
O=C1Cc2cc(Nc3nc(NCc4cccc(S(=O)(=O)C(F)(F)F)c4)ncc3C(F)(F)F)ccc2N1	0
COc1cc2c(cc1OC[C@@H](O)CO)ncc1c3ccc(C#N)cc3[nH]c21	0
COc1ccc(S(=O)(=O)NC2CCN(c3cc(C)nc(Nc4cccc(C#N)c4)n3)CC2)cc1.O=C(O)C(F)(F)F [GSK1653539]	8
[2H]C([2H])(c1cccc(C(F)(F)F)c1C)n1ccn2c(=O)nc(N3CCOCC3)cc12 [GSK2336394]	22
Cc1cccc(-c2nc(Nc3ccc4ncsc4c3)c3ccccc3n2)n1 [GW867588]	7
COc1cc2ncn(-c3cc(OCc4sccc4Cl)c(C(N)=O)s3)c2cc1OC [GSK448459]	99
CCc1ccnc(/C=C/c2n[nH]c3cc(Sc4ccccc4C(=O)NC)ccc23)c1	0
C[C@@H](Oc1cc(-n2cnc3ccc(NC(=O)NC(C)(C)C)cc32)sc1C(N)=O)c1ccccc1Cl [GSK346294]	59
COc1cc2c(cc1OCCN1CCN(C)CC1)ncc1c3ccc(C#N)cc3[nH]c21	34
COCCNC(=O)c1ccc(-c2cc(C(=O)NC3CC3)cc(F)c2C)cc1 [GW868318]	0
COc1cc(Nc2nccc(N3CCC(NC(=O)c4cccc(NC(C)=O)c4)C3)n2)cc(OC)c1OC (stereo not shown) [GSK1379754]	32
CN1c2ccc(NCc3ccc(F)cc3)cc2-c2c(cnn2C)S1(=O)=O	0
Cc1nnc(-c2ccc3ncc(-c4ccc(S(C)=O)cc4)n3c2)o1 (stereo not shown)	14
O=C(NCCCN1CCOCC1)c1cccc(Nc2nccc(Nc3ccc(Oc4ccccc4)cc3)n2)c1 [GW663929]	8
Cc1cccc(Cn2ccn3c(=O)cc(N4CCOCC4)nc23)c1 [GSK2297542]	22
Nc1nc(-c2ccc3c(N)n[nH]c3c2)cc(N2CCCC2)n1 [GSK2227430]	0

Structure (SMILES)	%Inh [%]
Fc1ccc(-c2ncn(CCCN3CCOCC3)c2-c2cccnc2)cc1 [SB-211743]	25
O=C(NOCC1CC1)c1ccc(F)c(F)c1Nc1ccc(I)cc1Cl	0
NS(=O)(=O)c1cccc(-c2ccc3ncc(N4CCOCC4)nc3c2)c1 [GSK1535721]	2
Cn1ccc2ncnc(Oc3ccc(NC(=O)Nc4ccncc4)c(Cl)c3)c21	0
NS(=O)(=O)c1cccc(-c2ccc3nccc(-c4cccc(S(N)(=O)=O)c4)c3c2)c1 [GW867253]	0
CCc1nc(-c2cccc(C)c2)c(-c2ccnc(NCc3ccccc3)c2)s1	7
O=C(Nc1cccc(-c2nn3ncccc3c2-c2ccnc(Nc3cccc(C(F)(F)F)c3)n2)c1)c1c(F)cccc1F [GSK299495]	81
O=c1cc(N2CCOCC2)nc2n(Cc3cccc(F)c3)ccn12 [GSK2297430]	18
O=C1NC(=O)C(N2CCc3ccccc32)=C1c1cccc(Cl)c1 [SB-408010]	26
Cl.Oc1cccc(Nc2ccnc3cc(-c4ccncc4)ccc23)c1 [GW494601]	11
COc1ccc(COc2cc(-n3cnc4ccccc43)sc2C(N)=O)cc1 [GSK1024304]	9
COc1ccc(Nc2ncc(C#N)c(Nc3ccccc3C(N)=O)n2)cc1N1CCN(C)CC1.Cl [GSK1558669]	100
Cc1cn2c(=O)cc(N3CCOCC3)nc2n1Cc1cccc(Cl)c1Cl [GSK2334006]	32
N#Cc1c(N2CCOCC2)sc(-c2ccn[nH]2)c1-c1ccc(Cl)cc1	17
N#Cc1ccc(-c2cc(-c3c[nH]nc3-c3ccccn3)ccn2)cc1 [GW693028]	6
Cc1nnc(-c2ccc3occ(-c4ccc(C(C)O)cc4)c3c2)o1 (stereo not shown)	14
Cc1c(Cn2c(C)nn3c(=O)cc(N4CCOC(C)C4)nc23)cccc1C(F)(F)F (stereo not shown) [GSK2344444]	7
